The source of these data is the supplement of paper PMC10646978.

± gives the standard deviation.

Holding throughout (conditions): modulator concentration 10 µM
Experiment [1] concerns RAW-Dual (murine macrophage reporter line). In words: NF-kB reporter (SEAP) activity fold change vs agonist alone; higher = enhanced NF-kB activity. In outline:
(§1)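 RAW-Dual murine macrophage reporter cells were seeded at 50 000 per well in 384-well plates and pre-incubated 1 hour at 37 °C with compound pin-transferred to 10 μM final. After 1 hour, a PRR agonist was added and cells incubated overnight. Supernatant NF-κB (SEAP, QUANTI-Blue, 620 nm absorbance) and IRF (Lucia luciferase, QUANTI-Luc, luminescence) signals were divided by the mean agonist-only control on the same plate to give fold change. Two replicate plates were averaged, with errors by propagation.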

The test system is the same in experiment [2]. Nature of the experiment: IRF reporter (Lucia luciferase) activity fold change vs agonist alone; higher = enhanced IRF activity. In outline:
as §1

For experiment [3] the test system is unchanged. Nature of the experiment: viability score (confluency relative to resting cells, overnight) (fraction); higher = more viable, active = viable (0.7 or more). In outline:
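RAW-Dual macrophages in 384-well plates were exposed overnight to compound at 10 μM final. Confluency was imaged with IncuCyte, and two confluency masks were generated with IncuCyte software over all imaged wells. The viability score is confluency expressed relative to resting cells. Compounds were called viable if both masks exceeded 70% of resting cells.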

[4] abbreviates: agonist: CpG ODN 1826 0.5 ug/mL.

As for `O=C(CC1CCCCN1S(=O)(=O)c1ccccc1)NCCC1=CCCCC1` (stereo unspecified), the NF-kB reporter was determined as 0.994 ± 0.13 in experiment [1] (setting [4]), 1.21 ± 0.095 in experiment [1] (agonist: LPS 0.1 ug/mL) and 0.903 ± 0.13 in experiment [1] (agonist: MPLA […]). Further, the IRF reporter came out at 1.03 ± 0.054 in experiment [2] (agonist: 3'3'-cGAMP 10 ug/mL), 1.23 ± 0.08 in experiment [2] (agonist: LPS 0.1 ug/mL) and 1.38 ± 0.11 in experiment [2] (agonist: MPLA […]). Moreover, the viability score in experiment [3] is 1.01 (active).

`O=C1C(=CNCCN2CCOCC2)C(C(F)(F)F)=NN1c1nc2ccccc2s1`: the figures for the NF-kB reporter in experiment [1] (setting [4]), in experiment [1] (agonist: LPS 0.1 ug/mL) and in experiment [1] (agonist: MPLA […]) were 0.967 ± 0.079, 1.01 ± 0.056 and 0.863 ± 0.06, respectively. Also, the IRF reporter in experiment [2] (agonist: 3'3'-cGAMP 10 ug/mL) worked out at 0.947 ± 0.044; in experiment [2] (agonist: LPS 0.1 ug/mL), 1.32 ± 0.17; in experiment [2] (agonist: MPLA […]), 0.98 ± 0.065. In experiment [3], the viability score is 1.01 (active).

Regarding `COCCOC(=O)C1=C(C)NC(C)=C(C(=O)OC/C=C/c2ccccc2)C1c1cccc([N+](=O)[O-])c1` (stereo unspecified), the NF-kB reporter stood at 0.743 ± 0.078 in experiment [1] (setting [4]), 0.787 ± 0.037 in experiment [1] (agonist: LPS 0.1 ug/mL) and 0.938 ± 0.09 in experiment [1] (agonist: MPLA […]). In addition, the IRF reporter worked out at 1 ± 0.057 in experiment [2] (agonist: 3'3'-cGAMP 10 ug/mL), 1.18 ± 0.088 in experiment [2] (agonist: LPS 0.1 ug/mL) and 1.17 ± 0.1 in experiment [2] (agonist: MPLA […]). Also, in experiment [3], the viability score was 1.01 (active).

On to `CCOC(=O)C1=C(C)NC(C)=C(C(=O)OCC)C1c1ccc(OC)cc1`, for which the NF-kB reporter in experiment [1] (setting [4]) amounted to 0.973 ± 0.088; in experiment [1] (agonist: LPS 0.1 ug/mL) it was 1.05 ± 0.066; in experiment [1] (agonist: MPLA […]), 1.02 ± 0.068. For the same compound, the IRF reporter in experiment [2] (agonist: 3'3'-cGAMP 10 ug/mL) was determined as 1.17 ± 0.044; in experiment [2] (agonist: LPS 0.1 ug/mL), 0.867 ± 0.081; in experiment [2] (agonist: MPLA […]), 0.987 ± 0.27. Further, the viability score in experiment [3] was 0.946 (active).

Consider `COc1ccc(N(CC(=O)Nc2ccc3ccccc3c2)S(C)(=O)=O)cc1OC`, for which the NF-kB reporter in experiment [1] (setting [4]) was 0.921 ± 0.074; in experiment [1] (agonist: LPS 0.1 ug/mL), 1.06 ± 0.06; in experiment [1] (agonist: MPLA […]), 0.883 ± 0.054. The figures for the IRF reporter in experiment [2] (agonist: 3'3'-cGAMP 10 ug/mL), in experiment [2] (agonist: LPS 0.1 ug/mL) and in experiment [2] (agonist: MPLA […]) were 0.907 ± 0.025, 1.43 ± 0.18 and 1.06 ± 0.14, respectively. For the same compound, the viability score in experiment [3] was 1.01 (active).

On to `COc1ccc(C(=O)Nc2sc3c(c2C(N)=O)CCCC3)cc1OC`, for which the results for the NF-kB reporter in experiment [1] (setting [4]), in experiment [1] (agonist: LPS 0.1 ug/mL) and in experiment [1] (agonist: MPLA […]) were 0.866 ± 0.067, 1.01 ± 0.056 and 1.09 ± 0.029, respectively. Moreover, the figures for the IRF reporter in experiment [2] (agonist: 3'3'-cGAMP 10 ug/mL), in experiment [2] (agonist: LPS 0.1 ug/mL) and in experiment [2] (agonist: MPLA […]) were 0.694 ± 0.038, 0.942 ± 0.12 and 1.08 ± 0.14, respectively. Further, the viability score in experiment [3] is 0.998 (active).

Take `CC1=NN(c2ccc(C)c(C)c2)C(=O)/C1=N\Nc1cccc(-c2cccc(C(=O)O)c2)c1O.NCCO.NCCO`: the NF-kB reporter in experiment [1] (setting [4]) worked out at 1.63 ± 0.31; in experiment [1] (agonist: LPS 0.1 ug/mL) it was 1.28 ± 0.23; in experiment [1] (agonist: MPLA […]), 1.49 ± 0.14. The values for the IRF reporter in experiment [2] (agonist: 3'3'-cGAMP 10 ug/mL), in experiment [2] (agonist: LPS 0.1 ug/mL) and in experiment [2] (agonist: MPLA […]) were 0.601 ± 0.019, 1.16 ± 0.098 and 1.2 ± 0.11, respectively. The viability score in experiment [3] is 0.861 (active).

Take `Cc1ccc(CSc2nc3sc4c(c3c(=O)n2-c2ccccc2)CC(C)(C)OC4)c(C)c1`: the NF-kB reporter in experiment [1] (setting [4]) was determined as 0.984 ± 0.093; in experiment [1] (agonist: LPS 0.1 ug/mL), 1.06 ± 0.075; in experiment [1] (agonist: MPLA […]), 0.91 ± 0.054. The IRF reporter was 1.05 ± 0.039 in experiment [2] (agonist: 3'3'-cGAMP 10 ug/mL), 1.41 ± 0.12 in experiment [2] (agonist: LPS 0.1 ug/mL) and 1.1 ± 0.21 in experiment [2] (agonist: MPLA […]). Also, the viability score in experiment [3] was 1.02 (active).

In the case of `Cc1ccc(C2(c3ccc(C)cc3)CC2C(=O)Nc2cccnc2)cc1` (stereo unspecified), the NF-kB reporter in experiment [1] (setting [4]) is 0.883 ± 0.061; in experiment [1] (agonist: LPS 0.1 ug/mL), 0.985 ± 0.076; in experiment [1] (agonist: MPLA […]), 0.82 ± 0.023. Besides, the IRF reporter came to 1.02 ± 0.036 in experiment [2] (agonist: 3'3'-cGAMP 10 ug/mL), 1.01 ± 0.062 in experiment [2] (agonist: LPS 0.1 ug/mL) and 0.91 ± 0.14 in experiment [2] (agonist: MPLA […]). In experiment [3], the viability score is 0.998 (active).

As to `Cc1ccc(Nc2nccc(N(C)c3ccc4c(C)n(C)nc4c3)n2)cc1S(N)(=O)=O`, the figures for the NF-kB reporter in experiment [1] (setting [4]), in experiment [1] (agonist: LPS 0.1 ug/mL) and in experiment [1] (agonist: MPLA […]) were 0.71 ± 0.11, 1.84 ± 0.36 and 2.52 ± 0.16, respectively. In addition, the IRF reporter in experiment [2] (agonist: 3'3'-cGAMP 10 ug/mL) worked out at 0.146 ± 0.014; in experiment [2] (agonist: LPS 0.1 ug/mL) it was 0.835 ± 0.15; in experiment [2] (agonist: MPLA […]), 1.18 ± 0.14. For the same compound, in experiment [3], the viability score was 0.78 (active).

`O=C(O)CSc1nnc(Br)n1-c1ccc(C2CC2)c2ccccc12`: the NF-kB reporter in experiment [1] (setting [4]) worked out at 1.08 ± 0.15; in experiment [1] (agonist: LPS 0.1 ug/mL) it was 0.924 ± 0.32; in experiment [1] (agonist: MPLA […]) it was 0.899 ± 0.05. Moreover, the IRF reporter in experiment [2] (agonist: 3'3'-cGAMP 10 ug/mL) was determined as 0.624 ± 0.15; in experiment [2] (agonist: LPS 0.1 ug/mL) it was 1.35 ± 0.31; in experiment [2] (agonist: MPLA […]), 1.28 ± 0.1. Also, in experiment [3], the viability score is 1 (active).

For the compound `N#CCCN(C1CCCCC1)S(=O)(=O)c1cccc2nsnc12`, the NF-kB reporter in experiment [1] (setting [4]) came to 1.05 ± 0.083; in experiment [1] (agonist: LPS 0.1 ug/mL), 0.826 ± 0.051; in experiment [1] (agonist: MPLA […]), 1.73 ± 0.58. Besides, the IRF reporter in experiment [2] (agonist: 3'3'-cGAMP 10 ug/mL) turned out to be 0.867 ± 0.048; in experiment [2] (agonist: LPS 0.1 ug/mL), 1.33 ± 0.077; in experiment [2] (agonist: MPLA […]), 1.28 ± 0.15. Further, the viability score in experiment [3] is 1.01 (active).

Consider `CN(C)CCC(c1ccc(Cl)cc1)c1ccccn1.O=C(O)/C=C\C(=O)O` (stereo unspecified), for which the NF-kB reporter in experiment [1] (setting [4]) is 1.02 ± 0.14; in experiment [1] (agonist: LPS 0.1 ug/mL), 1.08 ± 0.23; in experiment [1] (agonist: MPLA […]), 1.1 ± 0.13. For the same compound, the IRF reporter in experiment [2] (agonist: 3'3'-cGAMP 10 ug/mL) was determined as 0.799 ± 0.042; in experiment [2] (agonist: LPS 0.1 ug/mL), 1.23 ± 0.14; in experiment [2] (agonist: MPLA […]) it was 1.11 ± 0.085. The viability score in experiment [3] is 0.995 (active).
